“And” between values parts separate entries of the source, which are not always exact repeats. Identical values can stand only once. Records with an inconclusive call do not appear. The source made the active and inactive calls. Unless noted, calls come from the whole dose curve; as a rule, active = well fitted curve in the direction sought with a large enough effect; inconclusive = small, poorly fitted or top-dose-only effect, or another doubt; inactive = no such curve, though single readings can be large; an effect the other way counts as inactive or inconclusive.
Experiments:
[1] = Cell Viability - BJ (AID 421; calls by dose curve;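 note: potency is the fitted concentration of half-maximal effect; cells exposed to compound for 40 hours at 37 °C before readout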); conditions: BJ fibroblast viability, qHTS
Outline: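 Quantitative HTS: ATP depletion in BJ cells after 40 hr compound exposure in complete culture medium, detected with CellTiter-Glo; AC50 from standard Hill fits.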

[2] = Cell Viability - Jurkat (AID 426;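 active = dose-dependent loss of cell ATP signal giving a full or clear fitted curve, ranked by lower potency value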;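 note: potency is the fitted concentration of half-maximal effect; cells exposed to compound for 40 hours at 37 °C before ATP read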); conditions: qHTS
Outline: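 Seed 5000 Jurkat E6-1 cells/well; add compound; incubate 40 hr at 37 °C; add CellTiter-Glo; wait 20 min at room temperature; read luminescence. Fit concentration-response with Hill equation for AC50.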

[3] = Cell Viability - Hek293 (AID 427;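 active = compounds whose dose-response curve shows a full or clear partial loss of cell viability, called from curve shape rather than a numeric limit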;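 note: potency is the fitted concentration of half-maximal effect; cells exposed to compound for 40 hours at 37 °C before reading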); conditions: qHTS
Outline: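 AC50 values derive from Hill-modelled concentration-response of ATP-based luminescence, normalized between DMSO-only and 100 uM tamoxifen controls. Cells were exposed in complete culture medium for 40 hr at 37 °C before detection.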

[4] = Cell Viability - SK-N-SH (AID 435; calls by dose curve;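 note: potency is the fitted concentration of half-maximal effect; compound exposure lasted 40 h at 37 °C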); conditions: SK-N-SH neuroblastoma cell viability qHTS
Outline: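 CellTiter-Glo ATP luminescence, 20 min RT read; cells pre-plated 5 hr, compound 40 hr at 37 °C, 1500 cells/well, complete medium. Normalized DMSO = 0, 100 uM tamoxifen = 100% inhibition; Hill-fit AC50.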

[5] = Cell Viability - HUV-EC-C (AID 542); conditions: HUV-EC-C endothelial cell viability, qHTS; series mostly up to 92.2 µM;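 note: cells exposed to compound for 40 hours; % is set by controls: 0 for no effect and ±100 for the full control effect; nearly all actives have a fitted effect of over 35% in size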
Outline: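 Decrease in cellular ATP, quantified by luciferase luminescence, reflects toxicity in normal human vascular endothelial HUV-EC-C cells given compound for 40 hr in complete culture medium. Values are AC50s from concentration-response curves.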

[6] = Cell Viability - H-4-II-E (AID 543); conditions: H-4-II-E rat hepatoma viability; series mostly up to 92.2 µM;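 note: cells exposed to compound for 40 hours; nearly all actives have a fitted effect of over 35% in size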; note: potency is the fitted concentration of half-maximal effect
Outline: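 Here, cytotoxicity is measured in the rat hepatoma line H-4-II-E as loss of intracellular ATP after 40 hr compound treatment, detected by luciferase luminescence.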

[7] = Cell Viability - Renal Proximal Tubule (AID 545); conditions: renal proximal tubule cells viability; series mostly up to 91.7 µM;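 note: cells exposed to compound for 40 hours; 0% = DMSO only and -100% = 100 µM tamoxifen; nearly all actives have a fitted effect of over 40% in size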
Outline: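 Rat kidney proximal tubule cells, freshly isolated; 1000 cells/well, 5 hr settle, compound 40 hr 37 °C. CellTiter-Glo 20 min RT, luminescence read. AC50 by standard Hill fit.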

[8] = Cell Viability - LYMP2-015 (AID 971); conditions: LYMP2-015 lymphoblastoid cell viability; series mostly up to 92.2 µM;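 note: cells exposed to compound for 24 h; 0% = DMSO only and full effect = 92 µM tetraoctylammonium bromide; nearly all actives have a fitted effect of over 55% in size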
Outline: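 Acute toxicity was scored as a concentration-dependent drop in intracellular ATP in lymphoblastoid cells after 24 hr compound exposure in complete medium. Detection used CellTiter-Glo luciferase luminescence.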

[9] = Cell Viability - LYMP2-019 (AID 973); conditions: LYMP2-019 lymphoblastoid cell line viability; series mostly up to 92.2 µM;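 note: cells exposed to compound for 24 h at 37 °C; 0% = DMSO alone and full effect = 92 µM tetraoctylammonium bromide; nearly all actives have a fitted effect of over 55% in size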
Outline: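 Cells plated at 2500/well and allowed 5 hr at 37 C before compound addition. After 24 hr incubation, CellTiter-Glo reagent was added, plates sat 30 min at room temperature, and luminescence was recorded.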

[10] = Cell Viability - LYMP2-012 (AID 982); conditions: LYMP2-012 lymphoblastoid cell viability qHTS; series mostly up to 92.2 µM;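 note: cellular ATP by luciferase luminescence where a drop means cytotoxicity; cells exposed to compound for one day before reading; 0% = DMSO only and full loss = 92 µM tetraoctylammonium bromide; nearly all actives have a fitted effect of over 55% in size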
[11] = Cell Viability - LYMP2-020 (AID 986); conditions: series mostly up to 92.2 µM;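 note: cells exposed to compound for 24 h at 37 °C; plate controls were DMSO only for no effect and tetraoctylammonium bromide at 92 µM for full effect; nearly all actives have a fitted effect of over 55% in size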
Outline: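 Acute cytotoxicity in a human lymphoblastoid line is scored as a concentration-dependent fall in cellular ATP after 24 hr at 37 C in complete medium. The positive control is tetraoctylammonium bromide, and potency is given as Hill-fit AC50.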

[12] = Cell Viability - LYMP2-022 (AID 987); conditions: LYMP2-022 lymphoblastoid cell viability; series mostly up to 92.2 µM
Outline: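 Acute toxicity in a human lymphoblastoid line is scored as decreased intracellular ATP after 24 hr compound treatment at 37 C. ATP is measured by CellTiter-Glo luminescence; curves are fitted with the Hill equation to give AC50.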

[13] = Cell Viability - LYMP2-026 (AID 989); conditions: LYMP2-026 lymphoblastoid cell viability, qHTS; series mostly up to 92.2 µM;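 note: cells exposed to compound for 24 h at 37 °C; % is set by controls: 0 for no effect and ±100 for the full control effect; nearly all actives have a fitted effect of over 50% in size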
Outline: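 Concentration-dependent loss of intracellular ATP in human lymphoblastoid cells after 24 hr at 37 C, quantified by luciferase luminescence. AC50 derived from standard Hill equation.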

[14] = Cell Viability - LYMP1-002 - Assay at 40 hr (AID 994); conditions: LYMP1-002 lymphoblastoid cell viability; series mostly up to 92.2 µM;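 note: 0% = DMSO only and full inhibition = 92 µM tetraoctylammonium bromide; nearly all actives have a fitted effect of over 60% in size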
Outline: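 Viability in the human lymphoblastoid line was measured as intracellular ATP via CellTiter-Glo after 40 hr compound exposure. Tetraoctylammonium bromide served as positive control.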

[15] = qHTS assay for small molecule agonists of retinoid X receptor alpha signaling (AID 588544; calls by dose curve); conditions: HEK293T RXRa-UAS-bla, beta-lactamase reporter, 18 h; 530 nm emission
[16] = molecular target: Retinoic acid receptor RXR-alpha (Homo sapiens) (UniProt P19793); assay: as above; conditions: HEK293T RXRa-UAS-bla, beta-lactamase reporter, 18 h; series mostly up to 76.7 µM
Retinoic acid receptor RXR-alpha (Homo sapiens), sequence (P19793 whole entry, looked up): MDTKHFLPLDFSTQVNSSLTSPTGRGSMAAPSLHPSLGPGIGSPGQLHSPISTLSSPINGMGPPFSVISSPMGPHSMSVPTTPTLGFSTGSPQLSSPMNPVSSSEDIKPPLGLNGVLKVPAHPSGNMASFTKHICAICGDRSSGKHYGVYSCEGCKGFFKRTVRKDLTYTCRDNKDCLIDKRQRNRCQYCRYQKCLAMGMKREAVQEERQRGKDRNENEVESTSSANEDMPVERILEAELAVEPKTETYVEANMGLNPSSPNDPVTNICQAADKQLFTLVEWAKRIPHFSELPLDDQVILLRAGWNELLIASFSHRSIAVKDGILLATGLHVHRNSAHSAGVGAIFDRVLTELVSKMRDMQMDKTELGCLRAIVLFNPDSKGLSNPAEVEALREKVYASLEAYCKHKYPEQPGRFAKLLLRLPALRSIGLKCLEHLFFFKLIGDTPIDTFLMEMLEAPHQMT

[17] = molecular target: Thyroid hormone receptor beta (Homo sapiens) (UniProt P10828); assay: qHTS assay for small molecule agonists of thyroid hormone receptor beta signaling (AID 588545; calls by dose curve;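 note: 0% = DMSO only and 100% = 10 nM T3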); conditions: TR-UAS-bla GripTite HEK 293, beta-lactamase ratio, agonist mode, 18 h; series mostly up to 76.7 µM
Thyroid hormone receptor beta (Homo sapiens), sequence (P10828 whole entry, looked up): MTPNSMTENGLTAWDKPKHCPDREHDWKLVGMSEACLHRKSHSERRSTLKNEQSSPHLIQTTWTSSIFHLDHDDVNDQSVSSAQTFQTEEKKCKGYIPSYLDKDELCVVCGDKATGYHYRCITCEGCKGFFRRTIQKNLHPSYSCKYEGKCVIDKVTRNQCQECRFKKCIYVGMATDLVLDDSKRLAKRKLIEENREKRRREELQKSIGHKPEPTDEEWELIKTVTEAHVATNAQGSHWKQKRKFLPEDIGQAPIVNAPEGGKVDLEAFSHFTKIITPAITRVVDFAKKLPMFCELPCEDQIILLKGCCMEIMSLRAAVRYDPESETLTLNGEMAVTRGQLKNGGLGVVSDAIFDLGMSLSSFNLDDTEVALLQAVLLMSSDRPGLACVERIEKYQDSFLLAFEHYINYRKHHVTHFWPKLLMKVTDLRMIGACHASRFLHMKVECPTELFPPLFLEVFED
Outline: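 Beta-lactamase reporter activity under TR response element control is measured in HEK 293 cells after 18 hrs compound exposure. Signal is ratiometric CCF4 fluorescence, 460/530 nm.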

[18] = qHTS assay for small molecule antagonists of retinoid X receptor alpha signaling (AID 588546; active = well fitted inhibition curve with a large enough effect in the signal ratio, with a control signal flat, not every such curve was filed as active; the % refers to the signal ratio;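 note: cells stimulated with 9-cis-retinoic acid as agonist; % is set by controls: 0 for no effect and ±100 for the full control effect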); conditions: HEK293T RXRa-UAS-bla, beta-lactamase ratio, antagonist mode; measured here: W530 green channel, cytotoxicity proxy
Outline: (§1)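 Beta-lactamase reporter inhibition, read as CCF4 fluorescence ratio (ex 405, em 460/530 nm) after 2 h at RT. HEK293T UAS-bla cells, 2500/well, were stimulated with 9-cis-RA at 500 or 100 nM final alongside test compound for 18 h at 37 C.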

[19] = molecular target: Retinoic acid receptor RXR-alpha (Homo sapiens) (UniProt P19793); assay: as above; conditions: HEK293T RXRa-UAS-bla, beta-lactamase ratio, antagonist mode
Outline: as §1

[20] = molecular target: Voltage-gated inwardly rectifying potassium channel KCNH2 (Homo sapiens) (UniProt Q12809); assay: qHTS Assay for Small Molecule Inhibitors of the Human hERG Channel Activity (AID 588834); conditions: U2OS BacMam hERG, FluxOR thallium flux fluorescence; series mostly up to 92.2 µM;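 note: top concentration of the series differs between compounds; % is set by controls: 0 for no effect and ±100 for the full control effect; lower thallium flux fluorescence means stronger hERG block; nearly all actives have a fitted effect of over 50% in size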
Voltage-gated inwardly rectifying potassium channel KCNH2 (Homo sapiens), sequence (Q12809 whole entry, looked up): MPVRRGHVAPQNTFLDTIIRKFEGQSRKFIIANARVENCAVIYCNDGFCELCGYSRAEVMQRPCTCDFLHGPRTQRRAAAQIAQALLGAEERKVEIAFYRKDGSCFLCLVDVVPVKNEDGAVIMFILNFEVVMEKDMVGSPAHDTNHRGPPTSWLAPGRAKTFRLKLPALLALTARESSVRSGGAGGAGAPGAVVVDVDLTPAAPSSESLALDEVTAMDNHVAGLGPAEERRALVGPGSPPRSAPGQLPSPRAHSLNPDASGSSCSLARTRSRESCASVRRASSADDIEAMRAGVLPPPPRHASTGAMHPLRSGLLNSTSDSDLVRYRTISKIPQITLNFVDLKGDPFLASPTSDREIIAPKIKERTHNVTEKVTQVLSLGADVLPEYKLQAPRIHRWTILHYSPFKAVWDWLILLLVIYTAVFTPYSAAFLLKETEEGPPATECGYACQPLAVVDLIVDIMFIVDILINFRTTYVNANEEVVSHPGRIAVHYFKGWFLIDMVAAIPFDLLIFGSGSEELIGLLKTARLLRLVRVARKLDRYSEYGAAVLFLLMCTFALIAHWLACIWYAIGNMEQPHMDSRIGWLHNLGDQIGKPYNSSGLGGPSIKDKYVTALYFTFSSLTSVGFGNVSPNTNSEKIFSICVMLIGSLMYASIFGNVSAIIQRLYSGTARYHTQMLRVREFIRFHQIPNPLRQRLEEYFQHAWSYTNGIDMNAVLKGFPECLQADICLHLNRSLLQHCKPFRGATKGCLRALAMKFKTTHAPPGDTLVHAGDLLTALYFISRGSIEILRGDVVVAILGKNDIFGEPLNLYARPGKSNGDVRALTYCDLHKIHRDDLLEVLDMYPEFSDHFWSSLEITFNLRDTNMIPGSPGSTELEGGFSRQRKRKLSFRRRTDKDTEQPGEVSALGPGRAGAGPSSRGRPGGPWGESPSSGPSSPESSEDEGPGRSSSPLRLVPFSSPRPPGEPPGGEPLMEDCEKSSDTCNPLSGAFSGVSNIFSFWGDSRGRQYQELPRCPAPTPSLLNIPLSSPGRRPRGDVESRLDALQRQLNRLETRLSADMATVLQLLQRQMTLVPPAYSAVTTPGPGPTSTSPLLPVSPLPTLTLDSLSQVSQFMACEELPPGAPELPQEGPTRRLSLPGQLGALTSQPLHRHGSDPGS
Outline: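 Concentration-response qHTS measuring drop in thallium-sensitive dye signal. U2OS cells carrying BacMam hERG; compound exposure ~10 min, then stimulation buffer and 2 min read at 1 sec intervals.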

BrC(Br)Br
0.74%: max response [15]
inactive: Potency [1] > 92 µM | Potency [2] > 92 µM | Potency [3] > 92 µM | Potency [4] > 92 µM | Potency [5] | Potency [6] | outcome [7] | Potency [8] | Potency [9] | Potency [10] | Potency [11] | Potency [12] | Potency [13] | Potency [14] | outcome [16] | Potency [17] | max response [19] 20% | Potency [20]
-5.42%: max response [18]

ClCc1ccccn1
-5.13% and -0.246%: max response [15]
3.04% and -6.39%: max response [18]
inactive: Potency [1] > 92 µM | Potency [2] > 92 µM | Potency [3] > 92 µM | Potency [4] > 92 µM | Potency [5] | Potency [6] | outcome [7] | Potency [8] | Potency [9] | Potency [10] | Potency [11] | Potency [12] | Potency [13] | Potency [14] | outcome [16] | Potency [17] | max response [19] -12.8% and -17% | Potency [20]

Cc1cc(-c2ccc(N)c(C)c2)ccc1N
inactive: Potency [1] > 92 µM | Potency [2] > 92 µM | Potency [3] > 92 µM | Potency [4] > 92 µM | Potency [5] | outcome [7] | Potency [8] | Potency [9] | Potency [10] | Potency [11] | Potency [12] | Potency [13] | Potency [14] | outcome [16] | Potency [17] | max response [19] -5.08% and -3.85% and -31.9% | Potency [20]
-15.7% and -12.6% and -3.84%: max response [18]
-4.96% and -4.31%: max response [15]

COC(=O)Nc1nc2ccccc2[nH]1
inactive: Potency [1] > 92 µM | Potency [3] > 92 µM | Potency [4] > 92 µM | Potency [9] | Potency [10] | Potency [11] | Potency [12] | Potency [13] | Potency [17] | max response [19] -21.4% | Potency [20]
active: Potency [2] 3.38 µM | Potency [6] 3.98 µM
1.76%: max response [18]

Clc1cccc2ccccc12
inactive: Potency [1] > 92 µM | Potency [2] > 92 µM | Potency [3] > 92 µM | Potency [4] > 92 µM | Potency [5] | Potency [6] | outcome [7] | Potency [8] | Potency [9] | Potency [10] | Potency [11] | Potency [12] | Potency [13] | Potency [14] | outcome [16] | Potency [17] | max response [19] -3.67% | Potency [20]
-3.08%: max response [18]
0.056%: max response [15]

Clc1ccc(Cl)c(Cl)c1
-7.44% and -24%: max response [15]
10.3% and -7.29%: max response [18]
inactive: Potency [1] > 92 µM | Potency [2] > 92 µM | Potency [3] > 92 µM | Potency [4] > 92 µM | Potency [5] | Potency [6] | outcome [7] | Potency [8] | Potency [9] | Potency [10] | Potency [11] | Potency [12] | Potency [13] | Potency [14] | outcome [16] | Potency [17] | max response [19] 7.63% and -21.3% | Potency [20]

CC(C)[C@]12CC(=O)[C@H](C)[C@H]1C2
inactive: Potency [1] > 92 µM | Potency [2] > 92 µM | Potency [3] > 92 µM | Potency [4] > 92 µM | Potency [5] | Potency [6] | outcome [7] | Potency [8] | Potency [9] | Potency [10] | Potency [11] | Potency [12] | Potency [13] | Potency [14] | outcome [16] | Potency [17] | max response [19] 7% and 0.913% | Potency [20]
-7.72% and -9.15%: max response [18]
-6.67% and -9.54%: max response [15]

Nc1ccccc1-c1ccccc1
inactive: Potency [1] > 92 µM | Potency [2] > 92 µM | Potency [3] > 92 µM | Potency [4] > 92 µM | Potency [5] | Potency [6] | outcome [7] | Potency [8] | Potency [9] | Potency [11] | Potency [13] | Potency [14] | outcome [16] | Potency [17] | max response [19] -19.9% | Potency [20]
-0.398%: max response [18]
14.6%: max response [15]

Oc1cccc(Cl)c1Cl
inactive: Potency [1] > 92 µM | Potency [2] > 92 µM | Potency [3] > 92 µM | Potency [4] > 92 µM | Potency [5] | Potency [6] | outcome [7] | Potency [8] | Potency [9] | Potency [10] | Potency [11] | Potency [12] | Potency [13] | Potency [14] | outcome [16] | Potency [17] | max response [19] -5.77%
-4.72%: max response [18]
-10%: max response [15]

N#CCCCCC#N
inactive: Potency [1] > 92 µM | Potency [2] > 92 µM | Potency [3] > 92 µM | Potency [4] > 92 µM | Potency [5] | Potency [6] | outcome [7] | Potency [8] | Potency [9] | Potency [10] | Potency [11] | Potency [12] | Potency [13] | Potency [14] | outcome [16] | Potency [17] | max response [19] 12.5% | Potency [20]
10.4%: max response [15]
-2.9%: max response [18]

C/C=C/CC#N
5.46%: max response [18]
-10.7%: max response [15]
inactive: Potency [1] > 92 µM | Potency [2] > 92 µM | Potency [3] > 92 µM | Potency [4] > 92 µM | Potency [5] | Potency [6] | outcome [7] | Potency [8] | Potency [9] | Potency [10] | Potency [11] | Potency [12] | Potency [13] | Potency [14] | outcome [16] | Potency [17] | max response [19] 13.1% | Potency [20]

CC(=O)[O-].CC(=O)[O-].CC(=O)[O-].[Cr+3]
-6.52%: max response [15]
-2.43%: max response [18]
inactive: Potency [1] > 92 µM | Potency [2] > 92 µM | Potency [3] > 92 µM | Potency [4] > 92 µM | Potency [5] | Potency [6] | outcome [7] | Potency [8] | Potency [9] | Potency [10] | Potency [11] | Potency [12] | Potency [13] | Potency [14] | outcome [16] | Potency [17] | max response [19] 18.8% | Potency [20]

Clc1cccc(Cl)c1Cl
inactive: Potency [1] > 92 µM | Potency [2] > 92 µM | Potency [3] > 92 µM | Potency [4] > 92 µM | Potency [5] | Potency [6] | outcome [7] | Potency [8] | Potency [9] | Potency [10] | Potency [11] | Potency [12] | Potency [13] | Potency [14] | outcome [16] | Potency [17] | max response [19] 1.17% and -4.41% | Potency [20]
4.23% and 3.5%: max response [15]
3.05% and -10.8%: max response [18]

Source: PubChem BioAssay (NCATS)
